In all, about 390,000 compounds went through this assay and about 2,600 (0.67%) were called active. The sample as a whole holds a higher share of actives than the screen did. Values without a mark were called inactive.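 How the source made its calls: active means mean inhibition of replicates at least 50% and at least half of replicates each reaching 50%; inconclusive means half or more replicates reach 50% but mean below 50%; inactive means the rest.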

The test has as its target Transforming acidic coiled-coil-containing protein 3 (Homo sapiens) (UniProt Q9Y6A5). Nature of the test: disruptors of ARNT/TACC3 protein interaction, primary screen, biochemical, AlphaScreen, single concentration (AID 623870).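 Further: 0% = complete ARNT plus TACC3 wells and 100% = ARNT alone without TACC3.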 The conditions noted are these: AlphaScreen His-ARNT PAS-B/GST-TACC3 binding, luminescence; at 9.99 µM; hits give high values; TACC3 fragment carries E629A point mutation.
The inhibition is the change of the read-out against control, counted positive when it falls. In the case of `O=c1nc2s/c(=C\c3ccco3)c(=O)n2nc1Cc1ccccc1`, the inhibition was 67.7% (active). As for `O=C(C[C@@H]1C[C@H]2c3cc(NC(=O)Nc4ccccc4F)ccc3O[C@H]2[C@@H](CO)O1)NCc1ccncc1`, the inhibition was -5.98%.

On to `COc1ccccc1-c1cnc2c(c1)C(=O)N([C@H](C)CO)C[C@H](C)[C@H](CN(C)Cc1cccnc1)O2`, for which the inhibition was 29.4%. Turning to `COc1ccccc1-c1ccc([C@@H]2[C@@H](CO)N3CCCCN(C(=O)c4ccncc4)C[C@@H]23)cc1`, the inhibition is -0.716%. With `C[C@@H]1CN([C@@H](C)CO)C(=O)CCCn2cc(nn2)CO[C@H]1CN(C)C(=O)Nc1ccc(N2CCCCC2)cc1`, the inhibition is 4.48%. To `CCCNC(=O)C[C@H]1CC[C@H]2[C@@H](COC[C@@H](O)CN2C(=O)Nc2ccc(Cl)c(Cl)c2)O1` belongs -0.599%. Take `CCCNC(=O)C[C@@H]1CC[C@H]2[C@H](COc3ccc(NC(=O)CCC)cc3C(=O)N2C)O1`: the inhibition was -12.3%. In the case of `CCN(CC)CCOc1ccc2c(c1)C(=NNC(=O)c1ccccn1)c1cc(OCCN(CC)CC)ccc1-2`, the inhibition was 58.8% (active). Turning to `CCCN(C)C[C@H]1Oc2ncc(C#CCOC)cc2C(=O)N([C@@H](C)CO)C[C@H]1C`, the inhibition is -7.68%. To `CCCNC(=O)C[C@H]1C[C@@H]2c3cc(NC(=O)C4CCOCC4)ccc3O[C@@H]2[C@@H](CO)O1` belongs -13.8%; to `Cn1c(N)c(C(=O)COC(=O)COc2ccc(Cl)cc2)c(=O)n(C)c1=O`, 2.04%. As to `COC(=O)[C@@H]1CCCN1C(=O)c1cc(COc2cccc3cccnc23)on1`, the inhibition was 6.38%. With `C[C@H]1CN([C@@H](C)CO)C(=O)c2cc(C#Cc3ccccc3F)cnc2O[C@H]1CN(C)C`, the inhibition was -2.77%. Consider `CN(c1ccc(C(=O)N2CCc3ccccc3C2)cc1)S(C)(=O)=O`, for which the inhibition was 54% (active). For the compound `COC1=C(N2CCOCC2)C(=O)c2ccccc2C1=O`, the inhibition is 60.4% (active).

Take `CCOC(=O)N1CCN(C(c2cccnc2)c2ccc3cccnc3c2O)CC1` (centres undefined): the inhibition was 61.4% (active).

Take `COc1cccc(S(=O)(=O)N[C@H]2CC[C@H](CCN)O[C@H]2CO)c1`: the inhibition was 0.015%.

With `CCCC(=O)Nc1ccc2c(c1)OC[C@H](C)N(C(=O)C1CCCC1)C[C@@H](C)[C@H](OC)CN(C)C2=O`, the inhibition was -5.43%. Turning to `C[C@@H]1CN([C@@H](C)CO)C(=O)c2cc(NC(=O)Cc3ccccc3)ccc2O[C@@H](C)CCCCO[C@H]1CN(C)C(=O)Nc1cccc2ccccc12`, the inhibition was 1%. As to `CCN(CC)c1ccc(/C=N/NC(=O)c2cnccn2)c(O)c1`, the inhibition is 53.5% (active). Turning to `CCc1cc(=O)oc2c(C)c(OCC(=O)NCCN3CCOCC3)ccc12`, the inhibition is -0.887%. As for `C[C@@H]1CN([C@H](C)CO)C(=O)Cc2cc(NC(=O)CCC(F)(F)F)ccc2O[C@@H]1CN(C)CC1CCCCC1`, the inhibition is 2.83%.

`Cc1cc(C(=O)N/N=C/c2cc([N+](=O)[O-])cc(C)c2O)n[nH]1`: the inhibition is 64.3% (active).

Regarding `C[C@@H]1CN([C@@H](C)CO)C(=O)c2cccc(NC(=O)c3nc4ccccc4s3)c2O[C@@H]1CN(C)Cc1ccc(Cl)c(Cl)c1`, the inhibition is -2.22%. Regarding `CCC(=O)N(C)C[C@H]1Oc2cc(C#CCOC)ccc2S(=O)(=O)N([C@H](C)CO)C[C@H]1C`, the inhibition was 1.93%. As to `Oc1c(C(c2ccccn2)N2CCOCC2)ccc2cccnc12` (centres undefined), the inhibition was 70.2% (active). Take `O=C(C[C@@H]1C[C@@H]2c3cc(NC(=O)c4ccc5c(c4)OCO5)ccc3O[C@@H]2[C@@H](CO)O1)NCC1CC1`: the inhibition was -5.9%. On to `Cc1ccc(CC2CC(=O)N(c3nc(C)cc(C)n3)C2=O)cc1` (centres undefined), for which the inhibition is -8.57%. Turning to `CN1[C@@H]2c3ccc(-c4cccc(F)c4)c(=O)n3C[C@@H]2[C@@H](CO)[C@@H]1C(=O)NC1CCC1`, the inhibition was -9.74%. Consider `O=S(=O)(c1ccc(F)cc1)N1CCCCN2[C@H](CO)[C@@H](c3ccc(C#CC4CCCC4)cc3)[C@H]2C1`, for which the inhibition was 5.01%.

Turning to `O=C(CSc1ccc(-c2ccccn2)nn1)Nc1ccccc1`, the inhibition is 58.5% (active). On to `CC(C)NC(=O)Nc1ccc2c(c1)C(=O)N([C@H](C)CO)C[C@H](C)[C@@H](CN(C)S(=O)(=O)c1ccc(F)cc1)OCCCC[C@H](C)O2`, for which the inhibition was -7.08%. Take `CC=Cc1ccc2n(c1=O)C[C@@H]1[C@@H](CO)[C@H](C(=O)NCC3CC3)[C@H]2N1C(=O)c1ccccc1` (mixture of isomers): the inhibition is -1.91%. To `O=C(NCCCn1ccnc1)c1cc2c(s1)CCCC2` belongs 49.3% (active); to `COC(=O)C1=C(C)NC2=C(C(=O)c3ccccc32)C1c1ccc(-c2ccc(C(=O)O)cc2)o1` (centres undefined), 65.4% (active); to `Cc1ccc(NC(=O)CSc2nnc(CNC(=O)c3ccccc3F)o2)cc1Cl`, 2.2%. On to `CCC(C)[C@@H](C(=O)N1CCNCC1)n1cc(CCCCN)nn1` (some centres undefined), for which the inhibition was 7.8%. Then `O=C(COc1cccnc1[N+](=O)[O-])Nc1ccc(Cl)cc1F`, with -2.26%; and `CCCN1[C@@H]2c3ccc(-c4ccccc4OC)c(=O)n3C[C@H]1[C@H](CO)[C@H]2C(=O)NCc1ccccn1`, with -0.436%. For the compound `CC(=O)Nc1ccc2c(c1)C(=O)N(C)[C@H]1CC[C@@H](CC(=O)NCC3CC3)O[C@H]1CO2`, the inhibition was -14.7%. Consider `C[C@H](CO)N1C[C@H](C)[C@H](CN(C)S(C)(=O)=O)Oc2c(NC(=O)Nc3cccc4ccccc34)cccc2C1=O`, for which the inhibition was 8.09%.

Regarding `O=C(C[C@@H]1C[C@@H]2c3cc(NC(=O)CC4CC4)ccc3O[C@@H]2[C@@H](CO)O1)NCCN1CCCCC1`, the inhibition was -1.06%. For the compound `CC1CCN(S(=O)(=O)c2nnc(NC(=O)COc3ccccc3F)s2)CC1`, the inhibition was 31.3%. To `O=C(COC(=O)c1ccc(Br)o1)NC12CC3CC(CC(C3)C1)C2` belongs 6.24%; to `Cn1c(N)c(C(=O)COC(=O)c2cnc(Cl)c(Cl)c2)c(=O)n(C)c1=O`, 45.8% (active).

For the compound `COc1cc(CNCc2ccc(OC)c3ccccc23)cc(OC)c1OC`, the inhibition is 4.98%. With `CO[C@@H]1CN(C)C(=O)c2cc(NS(=O)(=O)c3cn(C)cn3)ccc2OC[C@@H](C)NC[C@H]1C`, the inhibition is 1.1%.

With `C[C@H]1CN([C@@H](C)CO)C(=O)c2cccc(NC(=O)Nc3ccccc3)c2O[C@H]1CN(C)Cc1ccc(C(F)(F)F)cc1`, the inhibition was 7.66%.

In the case of `Cn1c(=O)c2c(nc(N/N=C/c3cccs3)n2Cc2ccc(Br)cc2)n(C)c1=O`, the inhibition is 12.7%. Then `COc1ccc(NC(=O)N(C)C[C@H]2OCCCC[C@@H](C)Oc3ccc(NS(=O)(=O)c4ccc(F)cc4)cc3C(=O)N([C@H](C)CO)C[C@H]2C)cc1`, with -5.89%; and `Nc1nnnn1/N=C/c1cc([N+](=O)[O-])ccc1O`, with 75.7% (active); and `CCOc1cc(/C=N/n2cnnc2)c(Br)cc1O`, with 7.91%. As for `CC=Cc1ccc2n(c1=O)C[C@H]1[C@H](CO)[C@@H](C(=O)NC3CCCC3)N(Cc3ccncc3)[C@@H]21` (mixture of isomers), the inhibition was 7.61%.

As for `CO[C@H]1CN(C)C(=O)c2ccc(NC(C)=O)cc2OC[C@@H](C)N(C(=O)c2ccncc2)C[C@@H]1C`, the inhibition was 34.9%. Turning to `C[C@@H]1CCCCO[C@@H](CN(C)S(=O)(=O)c2cn(C)cn2)[C@H](C)CN([C@H](C)CO)C(=O)c2cc(NC(=O)NC3CCCCC3)ccc2O1`, the inhibition is -15%.

As to `Cc1nc2ccccc2nc1N/N=C/c1ccc(O)cc1O`, the inhibition was 69.6% (active). For the compound `COc1cc(NC(=O)CSc2ccc(-c3cccnc3)nn2)cc(OC)c1`, the inhibition is -3.2%.

`COc1ccccc1Nc1nc(N)nc(CSC(=S)N2CCOCC2)n1`: the inhibition was 0.944%.

With `C[C@H](CO)N1C[C@H](C)[C@@H](CN(C)C)Oc2ccc(NS(=O)(=O)c3cccs3)cc2C1=O`, the inhibition was -4.47%. On to `COCC#Cc1ccc2c(c1)O[C@@H](CN(C)Cc1ccccn1)[C@@H](C)CN([C@@H](C)CO)S2(=O)=O`, for which the inhibition was -0.755%. `Cc1ccc(S(=O)(=O)NCC[C@H]2CC[C@@H](NS(=O)(=O)c3ccccc3Cl)[C@H](CO)O2)cc1`: the inhibition was 2.36%. Then `CC(c1ccccn1)N(CCN(C)C)C(=S)Nc1ccccc1F` (centres undefined), with 56.1% (active); and `O=C(C[C@@H]1C[C@@H]2c3cc(NS(=O)(=O)c4ccc(F)cc4)ccc3O[C@@H]2[C@H](CO)O1)NCc1ccccc1F`, with -1.77%.

Regarding `CCCN1[C@H](C(=O)N[C@H](C)c2ccccc2)[C@@H](CO)[C@@H]2Cn3c(ccc(-c4cccc(F)c4)c3=O)[C@@H]21`, the inhibition is 2.44%.

On to `CCOC(=O)N1CCN(C(=O)C(C)NC(=O)c2ccco2)CC1` (centres undefined), for which the inhibition is -22%.

Regarding `CO[C@@H]1CC[C@@H]2CCOc3ccc(C#N)cc3C(=O)N(C)C[C@H](c3ccccc3)CC(=O)N(C)C[C@H]1O2`, the inhibition was -7.48%.

For `O=C(Nn1cc(C(=O)N2CCN(c3ccccc3F)CC2)c2ccccc2c1=O)c1cnccn1`, the inhibition is 68.5% (active). Take `C[C@H]1CN([C@@H](C)CO)C(=O)Cc2cc(NS(C)(=O)=O)ccc2O[C@@H]1CN(C)S(=O)(=O)c1cccs1`: the inhibition is -10.4%. As to `CCCNC(=O)N(C)C[C@H]1Oc2ncc(-c3cccc(C#N)c3)cc2C(=O)N([C@@H](C)CO)C[C@@H]1C`, the inhibition was -5.02%. In the case of `C#CCOCCOCCOCCNc1nc(N2CCN(C(=O)C([C@@H](C)O)n3cc([C@@H](N)CCCCN)nn3)CC2)nc(N2CCN(C(=O)[C@H](CCCCN)n3cc(CN)nn3)CC2)n1` (some centres undefined), the inhibition is 21.2% (active).

As to `COc1ccc(-c2ccc3c(c2)O[C@H](CN(C)Cc2ccccc2C(=O)O)[C@H](C)CN([C@@H](C)CO)S3(=O)=O)cc1`, the inhibition was 5.2%. Then `COc1ccc(C(=O)Nc2ccc3c(c2)C(=O)N(C)C[C@@H](OC)[C@H](C)CN(C(C)=O)[C@@H](C)CO3)cc1`, with -6.1%; and `O=C(CN1CCOCC1)N[C@@H]1CC[C@@H](CCn2cc(C3CCCCC3)nn2)O[C@@H]1CO`, with 0.304%. `C[C@H](CO)N1C[C@H](C)[C@@H](CN(C)C)OCCCC[C@H](C)Oc2ccc(NC(=O)C3CCCCC3)cc2C1=O`: the inhibition was -2.97%.

In the case of `CCS(=O)(=O)Nc1ccc2c(c1)C(=O)N(C)[C@@H]1CC[C@H](CC(=O)N[C@H]3CCN(Cc4ccccc4)C3)O[C@@H]1CO2`, the inhibition was 4.57%. Consider `Cc1ccc(NC(=O)C2CC2c2ccccc2)cc1` (centres undefined), for which the inhibition is -4.03%. In the case of `CCCn1nc(C(=O)OCc2nc(N)nc(Nc3ccccc3C)n2)c2ccccc2c1=O`, the inhibition was 10.3%.

As to `O=C(N/N=C/c1cccc2cccnc12)[C@H]1C[C@@H]1c1ccccc1`, the inhibition was 73.3% (active). On to `CNC[C@@H]1Oc2ccc(NC(=O)CCC(F)(F)F)cc2C(=O)N([C@@H](C)CO)C[C@@H]1C`, for which the inhibition is -4.46%.

Source of the values: PubChem BioAssay AID623870 (Broad Institute, 2012).
